Rows were chosen to be rich in hits. Some 0.92% of all compounds tested hit in one or more screens of this group.
BLM inh = Bloom syndrome helicase (human) inhibition; P54132; recombinant BLM DNA unwinding, fluorescence dequenching; Potency, µM (top dose mostly 56.1 µM), inactives show at the top dose activity change, negative = inhibition, most hits filed as inhibitors; hit rate 0.2% among 350,000; AID 2528;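 also: plate controls were vehicle for no effect and no enzyme for full effect; nearly all actives have a fitted effect of over 35% in size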
WRN helicase inh = blocks human WRN helicase | Potency, µM (doses to about 114 µM), for the others: at the top dose activity change, negative = inhibition, usual class: inhibitors | WRN helicase unwinding, fluorescent forked duplex, kinetic | AID 651768 | Q14191 | hit rate 0.46% among 360,000; also: nearly all actives have a fitted effect of over 55% in size
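WRN at 20 nM final was preincubated with compound for 15 min at room temperature; reaction started with 100 nM forked duplex oligonucleotide carrying fluorophore and quencher plus 2 mM ATP (final). Unwinding followed kinetically by red fluorescence (ex 525/em 598 nm).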
L3MBTL1 inh = L3MBTL1 (human) inhibition. hit rate 0.66% among 230,000. Q9Y468. Potency, µM (series often up to 57.1 µM), for the others: top-dose activity, negative = inhibition, hits mostly inhibitors. AlphaScreen L3MBTL1–H3K9me1 peptide binding; also: nearly all actives have a fitted effect of over 60% in size
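AlphaScreen proximity signal between nickel-chelate acceptor and streptavidin donor beads (final 10 ug/mL) reports binding of 50 nM L3MBTL1 to 75 nM biotin-H3 K9me1 peptide; complex incubated with compounds 30 min at room temperature; cefsulodin titration as control.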
RECQ1 helicase = RECQ1 (human) helicase inhibition; Potency, µM (top dose mostly 57.3 µM), without a hit: at the top dose activity, negative = inhibition, usual class: inhibitors; RECQ1 DNA unwinding, red fluorescence kinetic read; hit rate 0.54% among 240,000; P46063;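 also: plate controls were vehicle for no effect and no enzyme for full effect; nearly all actives have a fitted effect of over 30% in size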
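RECQ1T1 50 nM; forked duplex (20 bp + 30-nt ss tails) 200 nM, ATP 2 mM final; pH 8.0, 2 mM MgCl2, 2.5 ug/ml poly(dI-dC); 15 min compound preincubation; discontinuous kinetic read over 2 h at RT.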
APE1 inh-1 = inhibitors of human APE1 endonuclease. recombinant APE1, TAMRA/BHQ-2 abasic DNA cleavage fluorescence. Potency, µM (series often up to 65.8 µM), inactives show at the highest dose activity change, negative = inhibition, actives largely listed as inhibitors. hit rate 0.35% among 350,000. P27695;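 also: plate controls were vehicle for no effect and reference inhibitor for full effect; nearly all actives have a fitted effect of over 55% in size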
Target sequence (P27695 whole entry, looked up): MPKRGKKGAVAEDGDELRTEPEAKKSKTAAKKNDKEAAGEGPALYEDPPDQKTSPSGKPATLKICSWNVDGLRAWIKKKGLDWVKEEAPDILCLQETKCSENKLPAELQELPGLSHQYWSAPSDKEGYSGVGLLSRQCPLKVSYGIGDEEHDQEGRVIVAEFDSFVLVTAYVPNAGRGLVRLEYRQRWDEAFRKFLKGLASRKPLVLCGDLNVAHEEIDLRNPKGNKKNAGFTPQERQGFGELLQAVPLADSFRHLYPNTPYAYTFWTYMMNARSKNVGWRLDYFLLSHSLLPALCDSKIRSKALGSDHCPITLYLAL
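Enzyme (0.75 nM final) and test compound are incubated 15 min at room temperature before adding 50 nM quenched THF abasic-site duplex. Cleavage dequenches TAMRA, followed at 525/598 nm over three reads one minute apart.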
APE1 dye cs = displaces fluorescent dye from DNA, flagging APE1 artifacts; hit rate 7% among 480; DNA fluorescent dye displacement counterscreen, fluorescence; AID 2564; Potency, µM (titrated, usually from 28.5 µM), for inactives: at the highest dose activity change, negative = inhibition, actives largely listed as inhibitors; shares compounds with APE1 inh-1;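 also: loss of thiazole orange fluorescence as the dye is displaced from duplex DNA; 0% = ThO with dsDNA and no compound and -100% = ThO without dsDNA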
EndoIV counter = Endo IV (E. coli) inhibition counter-screen. shares compounds with APE1 inh-1. E. coli Endo IV, fluorogenic AP-site DNA cleavage. Potency, µM (series often up to 27.1 µM), inactives show at the highest dose activity change, negative = inhibition, hits mostly inhibitors. hit rate 4% among 560;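 also: plate controls were uninhibited enzyme wells for no effect and no enzyme buffer wells for full effect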
APE1 inh-2 = confirmation of inhibitors of human APE1 endonuclease; purified APE1, fluorogenic abasic-site DNA cleavage; shares compounds with APE1 inh-1; Potency, µM (series often up to 57.1 µM), for the others: at the top dose activity change, negative = inhibition, most hits filed as inhibitors; hit rate 44% among 750; also: nearly all actives have a fitted effect of over 30% in size
APE1 FP = compounds that displace a DNA probe from human APE1; shares compounds with APE1 inh-1; APE1 binding to TAMRA-labelled double-stranded DNA, fluorescence polarization displacement; Potency, µM (series often up to 28.5 µM), inactives show top-dose activity, negative = inhibition, usual class: inhibitors; hit rate 7% among 480; AID 2573
Active calls of the source: *; i = inactive; ? = inconclusive; . = not tested or not shown; ! = not active in a repeat; [ ] = remark or other dose. Calls follow the shape of the dose curve; as a rule, active = well fitted curve in the direction sought with a large enough effect; inconclusive = small, poorly fitted or top-dose-only effect, or another doubt; inactive = no such curve, though single readings can be large; an effect the other way counts as inactive or inconclusive. Unless noted, % is scaled to controls: 0 for no effect and ±100 for the full control effect; potency is read from the fitted curve at half-maximal effect.

SMILES	BLM inh	WRN helicase inh	L3MBTL1 inh	RECQ1 helicase	APE1 inh-1	others
CCOC(=O)C[C@@H](CC(C)=O)C(=O)OCC	1.3%[12.4 µM]	.	.	-0.8%[11.5 µM]	20.0%[12.4 µM]
COc1ccc(NC(=O)CC2C(=O)N(c3cccc(OC)c3)C(=O)N2Cc2cccnc2)cc1 (stereo unspecified)	0.6%	.	.	.	.
Clc1ccc(-c2csc(N/N=C/c3cccnc3)n2)c(Cl)c1	-13.1%	-32.7%	-9.7%	-13.8%	16.6%	APE1 inh-2=-22.5%
O=C(O)CCNc1cc(N2CCN(C(=O)c3ccco3)CC2)c2noc3c2c1C(=O)c1ccccc1-3	-15.9%	17.8µM*	.	.	-33.5%
Nc1nc(NC(=O)C(Cl)(Cl)Cl)nn1-c1ccccc1	1.5%	2.1%	28.2µM*	0.7%	-1.4%
N#Cc1c(-c2ccc3c(c2)OCO3)no[n+]1[O-]	.	.	.	.	7.2%
Cc1cc(/C=N/NC(=O)c2cccc(N(C)C)c2)c(C)n1-c1cc(C(=O)O)cc(C(=O)O)c1	4.0%	?	.	i	28.2µM*	APE1 dye cs=-7.6%;EndoIV counter=7.5%;APE1 inh-2=?;APE1 FP=-4.8%
O=C(O)Cc1ccc(NC(=O)C2CC=CCC2C(=O)O)cc1 (stereo unspecified)	-2.1%	.	?	-3.5%	20µM*	APE1 inh-2=-36.1%
CCCCC[C@H](O)/C=C/[C@@H]1[C@@H](C/C=C\CCCC(=O)OC)[C@@H](O)C[C@H]1O	-19.1%	11.9%	?	-0.6%	7.2%	APE1 inh-2=-14.3%
CCN(c1ccccc1)S(=O)(=O)c1cc(C(=O)OC(C)C(=O)Nc2ccc3c(c2)OCCO3)ccc1C (stereo unspecified)	-14.4%	-9.6%[11.6 µM]	-16.8%	-11.8%	11.2µM*	APE1 dye cs=18.2%;EndoIV counter=-7.0%;APE1 inh-2=14.1µM*;APE1 FP=?
NCCCCCCCCCCNCCCN	28.4%	.	.	13.6%	1.7%
C#CCOCCOCCOCCNc1nc(N2CCN(C(=O)CCCCCCCCCCNC(=O)Cn3cc(CCCCCN)nn3)CC2)nc(N2CCN(C(=O)CCCCCCCCCCNC(=O)[C@H]([C@@H](C)CC)n3cc(CCCCN=C(N)N)nn3)CC2)n1	.	31.6µM*	-4.3%	.	?
COC/C=C/C1=CC2=CC(=O)C(C)(OC(=O)c3ccco3)C(=O)C2=CO1 (stereo unspecified)	-14.3%	.	.	28.2µM*	20µM*	APE1 dye cs=?;EndoIV counter=?;APE1 inh-2=?;APE1 FP=12.6µM*
OC[C@H]1NC[C@@H](O)[C@@H](O)[C@@H]1O	4.5%	.	.	i	-1.9%
O=C(NNC(=O)c1ccc(Br)o1)c1ccc(NC(=O)c2ccccc2)cc1	-10.0%	-10.5%	-1.6%[11.4 µM]	i	14.1µM*	APE1 dye cs=4.4%;EndoIV counter=0.9%;APE1 inh-2=?;APE1 FP=1.4%
CCOc1cc(/C=C2\SC(=S)N(NS(=O)(=O)c3ccccc3)C2=O)ccc1O	-4.9%	56.2µM*	.	.	15.7%
CC1=C(C(N)=O)C(c2ccc(C)cc2)n2nc(SCc3ccccc3)nc2N1 (stereo unspecified)	-1.7%	.	.	.	.
Cc1ccc(C2CC(=O)Oc3ccc(O)cc32)cc1 (stereo unspecified)	-0.1%[120 µM]	.	.	i	-1.6%[120 µM]
CCC1(c2ccc(O)cc2)NC(=O)NC1=O (stereo unspecified)	-2.5%	.	.	-7.4%	0.3%
COc1cccc(/C=N/NC(=S)Nc2cccc(S(=O)(=O)N(C)C)c2)c1	0.7%	-9.6%	.	2.3%	-1.2%
COc1ccc2c(c1)c(=O)oc1cc(OCC(=O)N3CCC(C)CC3)ccc12	-28.2%	?	?	39.8µM*	15.8µM*	APE1 dye cs=-9.0%;EndoIV counter=-0.2%;APE1 inh-2=5.01µM*;APE1 FP=?
O=C1C2CC=C(Cl)CC2C(=O)N1CCCCCCN1C(=O)C2CC=C(Cl)CC2C1=O (stereo unspecified)	?	?	.	28.2µM*	31.6µM*
Cc1ccc(C(=O)Nc2nc3nc(-c4ccccc4)cc(=O)n3[nH]2)cc1	1.3%	-16.0%[11.6 µM]	.	-5.4%	-0.5%	APE1 inh-2=?
Cc1cc(C=O)c(C)n1-c1ccc(Cl)c(C(=O)O)c1	-2.8%	?	3.98µM*	28.2µM*	5.62µM*	APE1 dye cs=5.8%;EndoIV counter=8.4%;APE1 inh-2=8.91µM*;APE1 FP=-23.0%
O=C(O)C1CC=CCC1C(=O)Nc1ccccc1 (stereo unspecified)	-1.4%	-7.5%	.	-4.6%	-16.9%	APE1 inh-2=-23.5%
SMILES	BLM inh	WRN helicase inh	L3MBTL1 inh	RECQ1 helicase	APE1 inh-1	others
Fc1ccc(C2CC(c3cccs3)=NN2c2ccccc2)cc1 (stereo unspecified)	-10.4%	-12.0%	243.8%	i	-6.1%	APE1 inh-2=-16.8%
CCCN1C(=O)C2(c3ccccc31)c1c(oc3ccccc3c1=O)C(=O)N2CCCOC(C)C (stereo unspecified)	-4.2%	.	.	.	.
CC(C)(C)n1ncc2c(=O)n(Cc3cc(F)ccc3Cl)cnc21	.	.	.	.	11.9%
C/C(=C\CNc1ncnc2c1ncn2[C@@H]1O[C@H](CO)[C@@H](O)[C@H]1O)CO	1.3%	.	.	-9.1%	-2.9%
COc1ccc(Cl)cc1NC(=O)NCCN1CCCCC1	-9.4%	-2.5%[57.1 µM]	4.2%	i	-0.7%
Cc1ccc(C(=O)Nc2cccc(C(F)(F)F)c2)cc1Nc1ccccn1	-13.4%	-8.7%	.	-18.7%	35.5µM*	APE1 dye cs=-9.9%;EndoIV counter=12.3%;APE1 inh-2=?;APE1 FP=2.0%
CCOC(=O)NCCOc1ccc(Oc2ccccc2)cc1	-12.7%	.	.	-18.2%	-2.4%
COc1ccc(CCNC(=O)CCCn2c(=O)c3ccccc3n(Cc3ccccc3C)c2=O)cc1OC	-0.2%	.	.	.	.
Cn1cc(C2=C(c3ccc(Cl)cc3Cl)C(=O)NC2=O)c2ccccc21	-4.1%	12.4%	.	?	?	EndoIV counter=-9.3%[57.1 µM];APE1 inh-2=25.1µM*
C[C@H]1O[C@@H](O[C@H]2CC[C@@]3(C)[C@H](CC[C@@H]4[C@@H]3C[C@@H](O)[C@]3(C)[C@@H](C5=CC(=O)OC5)CC[C@]43O)C2)C[C@H](O)[C@@H]1O[C@H]1C[C@H](O)[C@H](O[C@H]2C[C@H](O)[C@H](O[C@@H]3O[C@H](CO)[C@@H](O)[C@H](O)[C@H]3O)[C@@H](C)O2)[C@@H](C)O1	.	.	.	.	-8.2%
CNc1ccc(O)cc1	.	.	.	31.6µM*	-7.5%
Nc1ccc(O)c(C(=O)O)c1	-12.9%	.	.	7.08µM*	7.08µM*
C/C(=N/NC(=O)c1cc(O)c(O)c(O)c1)c1ccc([N+](=O)[O-])cc1	-20.2%	?	17.8µM*	-5.5%	2.7%
COC1=C(Br)C(=O)c2ncccc2C1=O	.	10µM*	.	.	.
Cc1cc(C)c2c(CN3CCCC3)cc(=O)oc2c1	.	-15.6%	.	.	.
Cc1ccc(CNC(=O)CCNC(=O)c2ccco2)cc1	-0.4%	-0.4%	1.4%	6.2%	?	APE1 dye cs=-1.7%;EndoIV counter=0.4%;APE1 inh-2=?;APE1 FP=-7.0%
COc1c(O)cc2c(c1O)C(=O)CC(c1ccccc1)O2 (stereo unspecified)	-2.6%	.	5.1%	-10.1%	25.1µM*	APE1 dye cs=-2.7%;EndoIV counter=1.9%;APE1 inh-2=-11.4%[24.4 µM];APE1 FP=0.2%
